Laboratory results reported in PubChem BioAssay (NCI).
Compounds without any hit were thinned out: in the full panel of roughly 83,000, 20% have a hit.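 The endpoint reported here, percent growth, reads 100 for growth as untreated, 0 for no net growth and -100 for all cells dead.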 Unmarked numbers belong to inactive results. The source made the active and inactive calls. The calls were made as follows: active = growth percent below 10; inactive = the rest.

The compounds below were run on LOX IMVI melanoma (assay: NCI-60 one-dose screen, 48 h (100 = growth as untreated, 0 = no growth, -100 = all killed)). Conditions: 10 µM unless noted.
In the case of `Cn1c(=O)c2[nH]c(N/N=C/c3ccccc3Br)nc2n(C)c1=O`, the growth was 104%.
For `CCCCCCNC(=O)Oc1ccc(/C(=C(/C)Cc2ccc(OC)cc2)c2ccc(OCCCN(C)C)cc2)cc1`, the growth was -60.5% (active).
For `O=C(OCc1ccc2cccc(O)c2n1)N1CCN(C(=O)c2cc3cc(F)ccc3[nH]2)CC1`, the growth was -91.8% (active).
For `CC(=O)[C@@H]1CCC=C2CC[C@]3(C)[C@@H](CC[C@@H]4[C@@]5(C)CCCNC(C)(C)[C@@H]5CC[C@]43C)[C@H]21`, the growth was -99.5% (active).
With `O=c1oc2ccc([N+](=O)[O-])cc2cc1Br` the growth was 97.2%.
With `S=C(Nc1ccc(-c2nc(N3CCOCC3)c3cccn3n2)cc1)Nc1cccnc1` the growth was 30.8%.
In the case of `O=C1/C(=C/c2ccc(-c3ccc(Br)cc3)o2)SC(=S)N1CCc1ccc(O)cc1`, the growth was 71.7%.
`CCOC(=O)CSc1ncnc2c1c(-c1ccccc1)c(-c1ccccc1)n2-c1ccc(C)cc1` gave a growth of 78.4%.
`CCNc1cc(-c2cccc(OC(F)(F)F)c2)nc2ccc(N3CCCC3)cc12` was tested, and the growth was 11.3%.
With `CCCCNC(=O)Oc1ccc(/C(=C(/CC)Cc2ccccc2)c2ccc(OCCN3CCCCCC3)cc2)cc1` the growth was -93.6% (active).
In the case of `COc1ccc(-c2nc3c(c(-c4ccccc4)nn3-c3ccccc3)c(-c3ccc(N4CCOCC4)cc3)c2C#N)cc1`, the growth was 92.2%.
For `COc1cc(-c2csc(NC(=O)c3cc(-n4cnc(C)c4)cc(C(F)(F)F)c3)n2)cc(OC)c1OC`, the growth was 53.9%.
`COc1cc(CNS(=O)(=O)c2ccc(C)cc2)ccc1OCc1cn(-c2ccc(Br)cc2)nn1` was tested, and the growth was 97.9%.
Work on `Nc1ncnc2c1N=C(c1ccc3c(c1)OCO3)CC(c1ccc([N+](=O)[O-])cc1)N2` (stereo unspecified) yielded a growth of 75.5%.
For `COc1ccc(-c2nc3c(c(-c4ccccc4)nn3-c3ccccc3)c(-c3ccc(N4CCN(C)CC4)cc3)c2C#N)cc1`, the growth was 69.2%.
For `CCOC(=O)C(=Cc1cccc(Cl)c1)C(=O)OCC`, the growth was -65.1% (active).
In the case of `O=C1NC(=O)c2c1c1c3ccccc3ccc1c1[nH]c3ccc(Br)cc3c21`, the growth was 22.8%.
In the case of `CC1(c2ccccc2O)NN=C(/N=C/c2cccc([N+](=O)[O-])c2)N1C(Cc1c[nH]c2ccccc12)C(=O)O` (stereo unspecified), the growth was 90.5%.
Work on `CCOP(=O)(OCC)c1nc(-c2ccccc2)oc1NCc1cccnc1` yielded a growth of 103%.
`CCOC(=O)c1cn2ncnc(Oc3ccc(NC(=O)NC4CCCCC4)c(Cl)c3)c2c1C` was tested, and the growth was 54.9%.
In the case of `COC(=O)c1cc(-c2ccccc2)[nH]c1N/N=C/c1c(Cl)cccc1Cl`, the growth was 21%.
In the case of `COc1ccc(-c2nnc(-c3ccc4c(c3)nc(-c3ccncc3)n4C3CCCCC3)o2)cc1`, the growth was 72.5%.
`CC(C)(C)c1cc(-c2nc3ccc(N4CCN(S(C)(=O)=O)CC4)cc3[nH]2)cc(C(C)(C)C)c1O` showed a growth of 91.8%.
For `CCCCN1C(=O)/C(=c2\sc3n(c2=O)C2C(NN=3)N(CC)C(=O)N2CC)c2ccccc21` (stereo unspecified), the growth was 20.1%.
Work on `N#Cc1nn(-c2cc(=O)[nH]c3ccc(Cl)cc23)c(N)c1C#N` yielded a growth of 96.6%.
With `Cc1ccc(-n2c(=S)[nH]c3sc4c(c3c2=O)CCC(=O)C4)cc1` the growth was 36.3%.

The compounds below were run on SK-MEL-28 melanoma in the same assay as above. Conditions: 10 µM unless noted.
In the case of `O=Cc1ccc([N+](=O)[O-])s1`, the growth was 99.5%.
In the case of `CC(C)(C)n1cc(-c2ccnc(NCCCNS(=O)(=O)c3ccc(F)cc3)c2)c(-c2cccc(F)c2)n1`, the growth was 82.4%.
`O=C1C(Cl)=C(Nc2ccc(O)cc2)C(=O)N1Cc1ccc(Cl)cc1` gave a growth of 61.6%.
Compound `COc1cc(CNC(=O)CCCC/C=C/C(C)C)ccc1OCc1nnc(Nc2ccc([N+](=O)[O-])cc2)o1` has a growth of 74.3%.
`O=C(N/N=C/c1ccc(F)cc1)c1ccc(C(F)(F)F)nc1Nc1cccc(C(F)(F)F)c1` gave a growth of 12.7%.
For `C=C(C)[C@@H]1CC[C@]2(C(=O)NCCNCCN)CC[C@]3(C)[C@H](CC[C@@H]4[C@@]5(C)C/C(=C/c6ccncc6)C(=O)C(C)(C)[C@@H]5CC[C@]43C)[C@@H]12`, the growth was 99.2%.
For `O=C(COc1ccc(-c2nc3ccccc3[nH]2)cc1)N=Nc1c(O)[nH]c2ccc(Cl)cc12`, the growth was 108%.
Compound `C/C(=N/O)c1ccc(F)cc1` has a growth of 126%.
`COc1ccc(C2=Nc3c/c(=C\c4c(O)[nH]c5ccc(Cl)cc45)ccc3=N2)cc1` showed a growth of 35.6%.
`CCOC(=O)c1cnc2ccccc2c1Cl` showed a growth of 103%.
For `CCCc1cc(NC)nc(S(=O)(=O)CC)n1`, the growth was 106%.
In the case of `COc1ccc(/C=C2\C(=O)N=C3N2NC(c2cc(Br)ccc2O)C=C(C)N3c2ccccc2)cc1` (stereo unspecified), the growth was 99.1%.
Work on `O=S(=O)(NCCNc1nccc(-c2c(-c3cccc(F)c3)nc3occn23)n1)c1ccc(Br)cc1` yielded a growth of 91.9%.
Compound `CCn1cc(C(=O)N/N=C/c2cccs2)c(=O)c2cc(F)c(N3CCNC(C)C3)c(F)c21` (stereo unspecified) has a growth of 89.9%.
In the case of `Cn1c(=O)c2[nH]c(N/N=C/c3ccccc3Br)nc2n(C)c1=O`, the growth was 107%.
With `CCCCCCNC(=O)Oc1ccc(/C(=C(/C)Cc2ccc(OC)cc2)c2ccc(OCCCN(C)C)cc2)cc1` the growth was -43.5% (active).
`O=C(OCc1ccc2cccc(O)c2n1)N1CCN(C(=O)c2cc3cc(F)ccc3[nH]2)CC1` was tested, and the growth was -91.2% (active).
With `CC(=O)[C@@H]1CCC=C2CC[C@]3(C)[C@@H](CC[C@@H]4[C@@]5(C)CCCNC(C)(C)[C@@H]5CC[C@]43C)[C@H]21` the growth was -42.3% (active).
With `O=c1oc2ccc([N+](=O)[O-])cc2cc1Br` the growth was 107%.
Compound `S=C(Nc1ccc(-c2nc(N3CCOCC3)c3cccn3n2)cc1)Nc1cccnc1` has a growth of 45.9%.
`O=C1/C(=C/c2ccc(-c3ccc(Br)cc3)o2)SC(=S)N1CCc1ccc(O)cc1` was tested, and the growth was 103%.
With `CCOC(=O)CSc1ncnc2c1c(-c1ccccc1)c(-c1ccccc1)n2-c1ccc(C)cc1` the growth was 87.6%.
In the case of `CCNc1cc(-c2cccc(OC(F)(F)F)c2)nc2ccc(N3CCCC3)cc12`, the growth was 30.6%.
For `CCCCNC(=O)Oc1ccc(/C(=C(/CC)Cc2ccccc2)c2ccc(OCCN3CCCCCC3)cc2)cc1`, the growth was -6.15% (active).
`COc1ccc(-c2nc3c(c(-c4ccccc4)nn3-c3ccccc3)c(-c3ccc(N4CCOCC4)cc3)c2C#N)cc1` gave a growth of 100%.
Work on `COc1cc(-c2csc(NC(=O)c3cc(-n4cnc(C)c4)cc(C(F)(F)F)c3)n2)cc(OC)c1OC` yielded a growth of 78.9%.
Compound `COc1cc(CNS(=O)(=O)c2ccc(C)cc2)ccc1OCc1cn(-c2ccc(Br)cc2)nn1` has a growth of 99.7%.
Compound `Nc1ncnc2c1N=C(c1ccc3c(c1)OCO3)CC(c1ccc([N+](=O)[O-])cc1)N2` (stereo unspecified) has a growth of 110%.
In the case of `COc1ccc(-c2nc3c(c(-c4ccccc4)nn3-c3ccccc3)c(-c3ccc(N4CCN(C)CC4)cc3)c2C#N)cc1`, the growth was 97.5%.
For `CCOC(=O)C(=Cc1cccc(Cl)c1)C(=O)OCC`, the growth was -39% (active).
For `O=C1NC(=O)c2c1c1c3ccccc3ccc1c1[nH]c3ccc(Br)cc3c21`, the growth was 44.4%.
`CC1(c2ccccc2O)NN=C(/N=C/c2cccc([N+](=O)[O-])c2)N1C(Cc1c[nH]c2ccccc12)C(=O)O` (stereo unspecified) was tested, and the growth was 106%.
Compound `CCOP(=O)(OCC)c1nc(-c2ccccc2)oc1NCc1cccnc1` has a growth of 113%.
With `CCOC(=O)c1cn2ncnc(Oc3ccc(NC(=O)NC4CCCCC4)c(Cl)c3)c2c1C` the growth was 93.9%.
For `COC(=O)c1cc(-c2ccccc2)[nH]c1N/N=C/c1c(Cl)cccc1Cl`, the growth was 11.4%.
For `COc1ccc(-c2nnc(-c3ccc4c(c3)nc(-c3ccncc3)n4C3CCCCC3)o2)cc1`, the growth was 94.6%.
Compound `CC(C)(C)c1cc(-c2nc3ccc(N4CCN(S(C)(=O)=O)CC4)cc3[nH]2)cc(C(C)(C)C)c1O` has a growth of 94.3%.
`CCCCN1C(=O)/C(=c2\sc3n(c2=O)C2C(NN=3)N(CC)C(=O)N2CC)c2ccccc21` (stereo unspecified) showed a growth of 48.1%.
For `N#Cc1nn(-c2cc(=O)[nH]c3ccc(Cl)cc23)c(N)c1C#N`, the growth was 104%.
Compound `Cc1ccc(-n2c(=S)[nH]c3sc4c(c3c2=O)CCC(=O)C4)cc1` has a growth of 53%.
